Source: PubChem BioAssay AID1159580 (chemical genetic matrix, 2015)
The whole screen tested about 5,500 compounds, of which about 2,000 (36%) were called active. Inconclusive results (about 18%) are left out. Cut-off read from the data, not from the text of the source: active = normalized growth mostly below about 0.91 (no sharp cut-off); inconclusive = no clear call, values can overlap the other calls; inactive = mostly above about 0.92. The list shows a part of the results.

Experiment: chemical genetic growth profiling, strain panel (AID 1159580);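 note: tested at 20 µM; growth read once vehicle control cultures reached saturation at 30 °C; 1 = growth at the plate median or of vehicle wells; lower values mean less growth of the strain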
Details: growth OD

Measured: normalized growth

CC(C)c1ccc2c(c1)CCC1[C@](C)(CN)CCC[C@]21C (stereo partly specified)
active: S. cerevisiae deletion strains, locus YKL009W, strain mrt4, active compounds read low 0.868 | S. cerevisiae deletion strains, locus YKL190W, strain CNB1, active compounds read low 0.211 | S. cerevisiae deletion strains, locus YKR001C, strain vps1, active compounds read low 0.0635 | S. cerevisiae deletion strains, locus YLR058C, strain SHM2, active compounds read low 0.17 | S. cerevisiae deletion strains, locus YLR102C, strain apc9, active compounds read low 0.922 | S. cerevisiae deletion strains, locus YLR268W, strain sec22, active compounds read low 0.092 | S. cerevisiae deletion strains, locus YLR330W, strain CHS5, active compounds read low 0.262 | S. cerevisiae deletion strains, locus YLR342W, strain FKS1 (second series), active compounds read low 0.269 | S. cerevisiae deletion strains, locus YLR342W, strain FKS1, active compounds read low 0.836 | S. cerevisiae deletion strains, locus YLR370C, strain arc18, active compounds read low 0.865 | S. cerevisiae deletion strains, locus YLR371W, strain rom2, active compounds read low 0.286 | S. cerevisiae deletion strains, locus YLR418C, strain cdc73, active compounds read low 0.11 | S. cerevisiae deletion strains, locus YML016C, strain PPZ1, active compounds read low 0.513 | S. cerevisiae deletion strains, locus YML032C, strain rad52, active compounds read low 0.32 | S. cerevisiae deletion strains, locus YML124C, strain tub3, active compounds read low 0.198 | S. cerevisiae deletion strains, locus YMR078C, strain ctf18, active compounds read low 0.654 | S. cerevisiae deletion strains, locus YMR223W, strain ubp8, active compounds read low 0.177 | S. cerevisiae deletion strains, locus YMR263W, strain SAP30, active compounds read low 0.642 | S. cerevisiae deletion strains, locus YMR307W, strain GAS1, active compounds read low 0.16 | S. cerevisiae deletion strains, locus YNL067W, strain RPL9B, active compounds read low 0.62 | S. cerevisiae deletion strains, locus YNL071W, strain lat1, active compounds read low 0.737 | S. cerevisiae deletion strains, locus YNL128W, strain TEP1, active compounds read low 0.279 | S. cerevisiae deletion strains, locus YNL153C, strain GIM3, active compounds read low 0.262 | S. cerevisiae deletion strains, locus YNL233W, strain BNI4, active compounds read low 0.414 | S. cerevisiae deletion strains, locus YNL298W, strain CLA4, active compounds read low 0.839 | S. cerevisiae deletion strains, locus YNL307C, strain MCK1, active compounds read low 0.132 | S. cerevisiae deletion strains, locus YNL322C, strain KRE1, active compounds read low 0.599 | S. cerevisiae deletion strains, locus YNR052C, strain pop2, active compounds read low 0.0663 | S. cerevisiae deletion strains, locus YOL006C, strain TOP1, active compounds read low 0.139 | S. cerevisiae deletion strains, locus YOL147C, strain pex11, active compounds read low 0.0811 | S. cerevisiae deletion strains, locus YOR061W, strain CKA2, active compounds read low 0.417 | S. cerevisiae deletion strains, locus YOR069W, strain VPS5, active compounds read low 0.847 | S. cerevisiae deletion strains, locus YOR136W, strain idh2, active compounds read low 0.257 | S. cerevisiae deletion strains, locus YOR144C, strain elg1, active compounds read low 0.372 | S. cerevisiae deletion strains, locus YOR184W, strain ser1, active compounds read low 0.124 | S. cerevisiae deletion strains, locus YOR270C, strain vph1, active compounds read low 0.577 | S. cerevisiae deletion strains, locus YOR290C, strain snf2, active compounds read low 0.85 | S. cerevisiae deletion strains, locus YOR316C, strain cot1, active compounds read low 0.837 | S. cerevisiae deletion strains, locus YPL055C, strain LGE1, active compounds read low 0.404 | S. cerevisiae deletion strains, locus YPL241C, strain CIN2, active compounds read low 0.865 | S. cerevisiae deletion strains, locus YPR119W, strain clb2, active compounds read low 0.923 | S. cerevisiae deletion strains, locus YPR163C, strain tif3, active compounds read low 0.072 | S. cerevisiae deletion strains, locus YPR167C, strain met16, active compounds read low 0.731 | S. cerevisiae deletion strains, strain wtn01, active compounds read low 0.146 | S. cerevisiae strains, strain wild type, active compounds read low 0.255
inactive: S. cerevisiae deletion strains, locus YKL068W, active compounds read low 0.982 | S. cerevisiae deletion strains, locus YKL085W, strain MDH1 (second series), active compounds read low 0.978 | S. cerevisiae deletion strains, locus YKL085W, strain MDH1, active compounds read low 0.978 | S. cerevisiae deletion strains, locus YKL160W, strain elf1, active compounds read low 0.952 | S. cerevisiae deletion strains, locus YKR026C, strain gcn3, active compounds read low 1.02 | S. cerevisiae deletion strains, locus YKR091W, strain srl3, active compounds read low 1.01 | S. cerevisiae deletion strains, locus YLL001W, strain dnm1, active compounds read low 0.963 | S. cerevisiae deletion strains, locus YLL026W, active compounds read low 1.01 | S. cerevisiae deletion strains, locus YLL041C, strain sdh2, active compounds read low 1.02 | S. cerevisiae deletion strains, locus YLR027C, strain aat2, active compounds read low 0.978 | S. cerevisiae deletion strains, locus YLR039C, strain RIC1, active compounds read low 1.28 | S. cerevisiae deletion strains, locus YLR113W, strain HOG1, active compounds read low 0.999 | S. cerevisiae deletion strains, locus YLR221C, strain rsa3, active compounds read low 0.953 | S. cerevisiae deletion strains, locus YLR258W, strain gsy2, active compounds read low 0.948 | S. cerevisiae deletion strains, locus YLR262C, strain YPT6 (second series), active compounds read low 0.959 | S. cerevisiae deletion strains, locus YLR262C, strain YPT6, active compounds read low 1.1 | S. cerevisiae deletion strains, locus YLR320W, strain mms22, active compounds read low 0.899 | S. cerevisiae deletion strains, locus YLR357W, strain rsc2, active compounds read low 0.976 | S. cerevisiae deletion strains, locus YLR384C, strain iki3, active compounds read low 0.999 | S. cerevisiae deletion strains, locus YML120C, strain ndi1, active compounds read low 0.92 | S. cerevisiae deletion strains, locus YMR058W, strain fet3, active compounds read low 0.932 | S. cerevisiae deletion strains, locus YMR125W, strain sto1, active compounds read low 0.93 | S. cerevisiae deletion strains, locus YMR129W, active compounds read low 1.01 | S. cerevisiae deletion strains, locus YMR205C, strain PFK2, active compounds read low 0.933 | S. cerevisiae deletion strains, locus YMR231W, strain pep5, active compounds read low 1.03 | S. cerevisiae deletion strains, locus YNL183C, strain NPR1, active compounds read low 0.951 | S. cerevisiae deletion strains, locus YNL209W, strain ssb2, active compounds read low 0.975 | S. cerevisiae deletion strains, locus YNL248C, strain rpa49, active compounds read low 1.01 | S. cerevisiae deletion strains, locus YNL250W, strain rad50, active compounds read low 0.936 | S. cerevisiae deletion strains, locus YNL271C, strain bni1, active compounds read low 0.979 | S. cerevisiae deletion strains, locus YNL322C, strain KRE1 (second series), active compounds read low 1.01 | S. cerevisiae deletion strains, locus YNR049C, strain mso1, active compounds read low 1.03 | S. cerevisiae deletion strains, locus YOL012C, strain htz1 0.217 | S. cerevisiae deletion strains, locus YOR001W, strain rrp6, active compounds read low 1.02 | S. cerevisiae deletion strains, locus YOR070C, strain gyp1, active compounds read low 0.978 | S. cerevisiae deletion strains, locus YOR080W, strain dia2, active compounds read low 0.995 | S. cerevisiae deletion strains, locus YOR083W, strain WHI5, active compounds read low 0.904 | S. cerevisiae deletion strains, locus YOR106W, strain vam3, active compounds read low 0.92 | S. cerevisiae deletion strains, locus YOR231W, strain MKK1, active compounds read low 0.963 | S. cerevisiae deletion strains, locus YOR265W, strain rbl2, active compounds read low 0.999 | S. cerevisiae deletion strains, locus YPL051W, strain arl3, active compounds read low 0.988 | S. cerevisiae deletion strains, locus YPL078C, strain atp4, active compounds read low 0.896 | S. cerevisiae deletion strains, locus YPL106C, strain sse1, active compounds read low 0.939 | S. cerevisiae deletion strains, locus YPL240C, strain hsp82, active compounds read low 0.988 | S. cerevisiae deletion strains, locus YPL256C, strain CLN2, active compounds read low 0.979 | S. cerevisiae deletion strains, locus YPR141C, strain kar3, active compounds read low 0.92
